Test results: PubChem BioAssay AID1259416 (Broad Institute, 2018)
In all, about 69,000 compounds went through this assay and about 2,600 (3.8%) were called active. No stated cut-off is given here; in the data, active means activity change below about -70% (passing the limit was not always enough); inconclusive means no clear call, values can overlap the other calls. Only a selection was taken, and actives are over-represented in it overall.

Test: inhibitors of Toxoplasma growth in IFN-γ-primed hosts – cell-based, primary screen (AID 1259416);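 further: host cells are HeLa cells infected with Toxoplasma gondii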
Settings: Toxoplasma gondii growth in IFN-gamma-treated host cells; stronger effect = lower value; concentration not given here

SMILES | activity change, negative = inhibition
O=C(C1CCCCC1)N1CCC2(CC1)Nc1ccc(Cl)cc1-n1cccc12 | -85.4% (active)
Cc1nn(C)c(C)c1CCC(=O)NCc1ccccc1-n1ccnc1C | -6.3% (inactive)
O=S(=O)(NCCC1=CCCCC1)c1ccc(S(=O)(=O)NC2CCCCC2)cc1 | -84.3% (active)
C[C@H](CO)N1C[C@H](C)[C@@H](CN(C)Cc2ccc(C(F)(F)F)cc2)Oc2c(NC(=O)NC3CCCCC3)cccc2C1=O | -53.4% (inactive)
CN1C(=O)CCc2cc(C(=O)NC3CCCC3)ccc21 | 9.57% (inactive)
CCCC(=O)Nc1ccc2c(c1)OC[C@@H](C)N(CC1CCOCC1)C[C@H](C)[C@H](OC)CN(C)C2=O | -83.2% (active)
CCCn1cc(C(=O)N(Cc2ccccn2)CC2CCCO2)c(C)n1 (stereo not given) | -1.25% (inactive)
CC(C)(C)CC(=O)OCC(=O)[C@@]1(O)CCC2C3CCC4=CC(=O)C=C[C@]4(C)C3[C@@H](O)C[C@@]21C (stereo not given in full) | 6.39% (inactive)
COc1ccc2c(C3C(=O)c4ccccc4C3=O)nccc2c1 | -108% (active)
CC(=O)Nc1ccc(NS(=O)(=O)c2ccc3oc(=O)ccc3c2)cc1 | 137% (inactive)
CCOC(=O)c1oc2ccc(S(=O)(=O)Nc3ccc4[nH]c(=O)[nH]c4c3)cc2c1C | 75.3% (inactive)
COc1ccc(-c2nc(C)c(CCNC(=O)C(=O)Nc3cccc(OC)c3)s2)cc1 | 487% (inactive)
COc1c(C)cnc(CN(C)C(=O)c2cnn3cc(C)cnc23)c1C | -3.21% (inactive)
C/C=C/c1ccccc1[C@@H]1[C@@H](CO)N(C(=O)CN2CCOCC2)[C@H]1C#N | 18.7% (inactive)
Cc1cc(C(F)F)nn1CC(=O)NCCn1ncc(-c2ccncc2)c1-c1cccs1 | -65.9% (inactive)
O=C(NCc1cccnc1)c1ccc(N2CCC(NC3C4CC5CC(C4)CC3C5)CC2)cc1 (stereo not given) | 5.88% (inactive)
CCOc1cccc(CC(=O)N2CCc3c([nH]c4ccccc34)C2c2ccc(OC)cc2)c1OCC (stereo not given) | 213% (inactive)
Cc1ccc2c(c1C)-n1cccc1C1(CCN(S(=O)(=O)c3ccc(C4CCCCC4)cc3)CC1)N2 | 30.2% (inactive)
CC(C)Cn1ncc2c1NC(=O)CC2c1csc(-c2ccccc2)n1 (stereo not given) | -98.9% (active)
CN1C2CCN(Cc3nccs3)CC2C[C@H]1Cn1cncn1 (stereo not given in full) | 4.21% (inactive)
O=S(=O)(CCSCc1ccc(Cl)cc1)CCSCc1ccc(Cl)cc1 | -10% (inactive)
CN1CC[C@H](c2c(O)cc(O)c3c(=O)cc(-c4ccccc4Cl)oc23)[C@H](O)C1 | -76.7% (active)

SMILES | activity change, negative = inhibition
Cc1ccsc1CNc1cccc(C(=O)N(C)Cc2snnc2C)c1 | -4.49% (inactive)
CCc1c2c(nc3ccc(O)cc13)-c1cc3c(c(=O)n1C2)COC(=O)[C@]3(O)CC | -86.3% (active)
Cc1ccsc1C(=O)Nc1ccc(-c2nc(Cn3cccn3)c(C)o2)cc1 | -12.6% (inactive)
CCC[C@H](NC(=O)/C(C#N)=C/c1cccc(Br)n1)c1ccccc1 | -72.2% (active)
COc1ccc(-c2cccc(-c3nnc(C)s3)c2)c(OC)c1 | -81.9% (active)
COc1ccc(-c2noc(CSc3nc(C)cc(=O)[nH]3)n2)cc1OC | 32.8% (inactive)
Cc1cnn(Cc2nc(-c3ccc(NC(=O)c4ccsc4)cc3)oc2C)c1 | -40.9% (inactive)
Cn1c(CNC(=O)CC2CCCC2)nnc1SCc1ccccn1 | 2.95% (inactive)
Cc1ccc(N2CC3(CCN(C(=O)COc4ccccc4)C3)CC2=O)cc1 (stereo not given) | -15.8% (inactive)
CCS(=O)(=O)N1CC2(CN(C(=O)c3ccc(F)cc3)[C@@H](CO)c3c2c2ccc(OC)cc2n3C)C1 | 62.5% (inactive)
CCOc1ccccc1NC(=O)OC1CCCN1C(=O)NCc1ccccc1 (stereo not given) | -2.55% (inactive)
CCc1ccccc1NC(=O)Cn1ncc2c(N(CC)CC)ncnc21 | -34.2% (inactive)
O=C(CNC(=O)c1ccccc1F)c1ccc(Br)cc1 | 264% (inactive)
Cc1nc2ccccc2c(=O)n1-c1cccc2ccccc12 | 0.633% (inactive)
Cc1ccc(S(=O)(=O)Nc2ccc3c(c2)C(=O)N([C@@H](C)CO)C[C@@H](C)[C@H](CN(C)Cc2ccc(C(F)(F)F)cc2)O3)cc1 | -72.9% (active)
CN(C)S(=O)(=O)c1ccc2c(c1)cc(C(=O)NCCC1=CCCCC1)n2Cc1ccncc1 | -54.8% (inactive)
CCn1nc(C)c(NC(=O)CN2CCC(Oc3ncccn3)CC2)c1C | -9.88% (inactive)
COc1ccccc1NC(=O)c1nnn(Cc2nc(-c3cccc(OC)c3OC)oc2C)c1C | -83.3% (active)
CSc1nn2c(C)cc(C)nc2c1C#N | 44.4% (inactive)
O=C(O)CC1(CC(=O)Nc2ccc(N3CCCCC3)cc2)CCCCC1 | 96.8% (inactive)
C[C@@H]1CN([C@H](C)CO)C(=O)c2cc(NS(=O)(=O)c3cccs3)ccc2O[C@@H](C)CCCCO[C@@H]1CN(C)C(=O)c1ccncc1 | 14.1% (inactive)
O=C(NC1CC1)c1cc2n(n1)CCN(C(=O)CCn1nnc3ccccc31)C2 | -45.8% (inactive)

SMILES | activity change, negative = inhibition
COCC(=O)Nc1ccc(-c2nc(-c3cc(C)ccc3C)co2)cc1 | 11.3% (inactive)
CCc1cccc(NC(=O)c2c(O)c3cccnc3n(-c3cccc(F)c3)c2=O)c1 | -96.6% (active)
Brc1ccc(CSc2cccc3cccnc23)cc1 | -110% (active)
O=C(C1CCN(S(=O)(=O)c2ccc3[nH]c(=O)ccc3c2)CC1)N1CCN(c2ccccc2F)CC1 | 27.2% (inactive)
Cn1ccnc1-c1c(-c2ccccc2)ncn1CC(O)Cc1ccccc1 (stereo not given) | -0.253% (inactive)
Cc1cc(N2CCC(C(=O)Nc3nnc(-c4cccnc4)s3)CC2)n2ncnc2n1 | -5.63% (inactive)
CC(C)CN1CCS(=O)(=O)[C@H]2CCN(S(=O)(=O)N(C)C)CC[C@@H]21 | -5.98% (inactive)
Cc1nc(N2CCCC2)nc2c1CCN(C(=O)Nc1ccccc1F)CC2 | -2.86% (inactive)
O=C(C1CCOCC1)N1CC(=O)N2[C@H](CO)[C@H](c3ccc(C#CC4CCCCC4)cc3)[C@H]2C1 | 19.2% (inactive)
CCOC(=O)CCSc1nnc(CNc2cccc(Cl)c2)n1CCc1ccccc1 | 19.4% (inactive)
C[C@@H]1CN([C@H](C)CO)C(=O)c2cc(NC(=O)NC3CCCCC3)ccc2O[C@@H](C)CCCCO[C@H]1CN(C)S(C)(=O)=O | -35.8% (inactive)
CN(CCCC1CCCO1)Cc1ncc[nH]1 (stereo not given) | -1.64% (inactive)
Cc1ccc(C2c3[nH]c4ccccc4c3CCN2C(=O)c2cccc(C)c2)cc1 (stereo not given) | 226% (inactive)
C=CCN(Cc1ccc(C)s1)C(=O)c1ccc(-c2nnn(C)n2)cc1 | -2.73% (inactive)
O=C1NCCc2[nH]c(-c3ccncc3)cc21 | -85.6% (active)
C[C@@H]1CN([C@@H](C)CO)C(=O)c2cc(NS(C)(=O)=O)ccc2O[C@@H]1CN(C)C | -0.62% (inactive)
CC(=O)NCCc1csc(C2CCN(C(=O)NCc3ccc(F)cc3)CC2)n1 | -3.56% (inactive)
Cc1c(Br)c(C(F)(F)F)nn1CC(=O)N1CCCCC1 | 2.94% (inactive)
COC(=O)c1ccc(-c2noc(-c3c(O)c4ccccc4[nH]c3=O)n2)cc1 | 21.8% (inactive)
CN(C)C(=O)[C@@H]1CCS(=O)(=O)[C@H]2CN(C(=O)NCc3ccccc3)C[C@@H]12 | 7.18% (inactive)
Cc1nc([C@@H]2C[C@H]3CCN(Cc4sccc4C)C[C@@H]3O2)no1 | 95.8% (inactive)
CCSCCN(C(=O)c1nnc2nc(C)cc(C)n12)C1CCCCC1 | -3.21% (inactive)

SMILES | activity change, negative = inhibition
C[C@@H]1CN([C@@H](C)CO)C(=O)CCCn2cc(nn2)CO[C@H]1CN(C)S(=O)(=O)c1ccc(-n2cccn2)cc1 | -114% (active)
CN(Cc1ccoc1)c1nc(-c2cccnc2)nc2c1cnn2C | -58.5% (inactive)
CC(=O)N1CCC(c2cc3c(ncn3C(C)C)c(-c3ccccc3)n2)CC1 | -106% (active)
Cc1nn(C)c(C)c1CCC(=O)N[C@H]1CCC(=O)NC1c1cccnc1 (stereo not given in full) | 85.1% (inactive)
O=C(Nc1ccc(OCc2ccccc2)cc1)OCC1CN(Cc2ccccc2)CCO1 (stereo not given) | -88.7% (active)
O=C(c1cc(COc2c(F)cccc2F)on1)N1CCCC1c1ccco1 (stereo not given) | 1.77% (inactive)
CCCNc1ncc(-c2nccn2CC2CCOCC2)cn1 | 0.573% (inactive)
CO[C@H](c1ccccc1)c1n[nH]c(Cc2ccccc2)n1 | 0.899% (inactive)
COCc1nnn2c1CN(Cc1ccc(C)s1)CCC2 | -49.3% (inactive)
COc1ccc2c(c1)NC1(CCN(S(=O)(=O)c3c(C)nn(C)c3C)CC1)c1cccn1-2 | 1.37% (inactive)
O=S(=O)(c1ccccc1)N1[C@H](CO)[C@@H]2c3ccccc3NC[C@@H]21 | -13.4% (inactive)
CC(C)NC(=O)N1CC2(C1)[C@H](c1ccccc1)[C@H](CO)N2C(=O)C1CCOCC1 | -2.06% (inactive)
C[C@@H]1COCCN1c1cc(C2(S(C)(=O)=O)CC2)nc(-c2cccc3[nH]ccc23)n1 | -82.8% (active)
CO[C@@H]1CN(C)C(=O)c2cc(NC(C)=O)ccc2OC[C@H](C)N(C(=O)Cc2ccccn2)C[C@@H]1C | 163% (inactive)
O=C(NC1CCCCC1)c1nc(Nc2ccccc2)c2ccccc2n1 | -55.7% (inactive)
Cn1nc(C(=O)NCC2CCC(c3nnc(-c4ccncc4)o3)CC2)ccc1=O (stereo not given) | 24.6% (inactive)
CCSc1nc(CC(=O)NCc2nnc3n2CCC3)cs1 | -48.7% (inactive)
C[C@@H]1CN([C@H](C)CO)C(=O)c2c(c3ccccc3n2C)-c2ccccc2CO[C@H]1CN(C)C(=O)[C@@H](Cc1ccccc1)N(C)C | -51.4% (inactive)
COc1ccc(-c2cc(C)cnc2-n2cnnc2)cn1 | 4.46% (inactive)
